This passage reports Potency and fraction of growth remaining results from PubChem BioAssay AID624329 (National Center for Advancing Translational Sciences (NCATS), 2012).

Molecules are shown by their SMILES. Records with an inconclusive call do not appear. Calls of active or inactive are those of the source. The call rests on the fitted dose curve; in most records, active means well fitted curve in the direction sought with a large enough effect; inconclusive means small, poorly fitted or top-dose-only effect; inactive means flat fitted curve, though single readings scatter.

The assay can be described thus: Quantitative high throughput screen for delayed death inhibitors of the malarial parasite plastid: Hit Validation with 3D7 at 48 hr using Flow Cytometry. Conditions: P. falciparum 3D7 growth, flow cytometry SYBR/MitoTracker; fraction of growth remaining: at 50 µM (top of the series). An excerpt: The goal of this screen is to discover new antimalarial compounds that act by inhibiting the development of the apicoplast organelle in the malarial parasite Plasmodium falciparum. Some antibiotics, such as azithromycin and tetracycline, are known to interfere with the apicoplast translational machinery, and have a potent antimalarial effect. […] We developed a cell-based quantitative high throughput screen that leverages this "delayed death" phenotype to enrich for compounds that target the apicoplast. To detect small molecules that cause the delayed death phenotype, erythrocytes infected with firefly luciferase-expressing parasites were incubated with compounds for either one or two generations, corresponding to 48 and 96 hours, respectively. Growth inhibition was detected by a decrease in luciferase activity. Compounds that inhibited parasite growth in the second generation at least five-fold more potently than in the first generation were defined as delayed death inducing. These compounds were selected for confirmatory screening using a flow cytometry based assay. This hit validation assay used the 3D7 cell line and measured at 48 hours. NIH Molecular Libraries Probe Production Network [MLPCN] NIH Chemical Genomics Center [NCGC] MLPCN Grant: R21 NS059500 Assay Provider: David Fidock and Eric Ekland, Columbia University
Test compounds were diluted in 20 microliters of complete media (RPMI 1640 with 0.5% w/v Albumax (GIBCO), 24 mM sodium bicarbonate (Sigma) and 10 ug/mL gentamycin (Gibco)) in clear 384-well plates (Greiner). All liquid handling was conducted using a Bio Tek Precision 2000 pipetting system. Twenty microliters of infected erythrocytes, 0.2% parasitemia (for 48 hour time points) or 0.1% parasitemia (for 96 hour time points) were added to the compound dilutions (1% hematocrit, final concentration; 40 microliters, total culture volume). The assay plates were incubated for 48 hours, or 96 hours, at 37 masculine C in a humidified chamber (Billups- Rothenberg, Del Mar, CA, USA), gassed with 5%CO2/5%O2/ 90%N2. After one generation (48 hours), 5 microliters of culture were harvested and transferred to a second 384 well plate for fluorescent staining. Samples were stained with 30 microliters of 2 x SYBR Green I (Invitrogen) and 150nM MitoTracker Deep Red (Invitrogen) diluted in 0.9% NaCl, 0.2% dextrose (Baxter) supplemented with 2.5% Fetal Calf Serum (Gibco) (saline/FCS). Mature erythrocytes lack nuclei and mitochondria, therefore only parasitized erythrocytes retain the SYBR Green I and MitoTracker Deep Red. After 30 minutes at 37 masculine C, the stained cells were diluted in an additional 60 microliters of saline/FCS. The samples were harvested directly from the 384 well plate using a Hypercyt High Capacity Flow Platform (Intellicyt) paired with a C6 Flow Cytometer (Accuri). The flow cytometry files were analyzed using FlowJo software (FlowJo).
In the case of `O=C(CSc1ccc(-c2cccnc2)nn1)Nc1ccccc1C(F)(F)F`, the Potency is 12.4 µM (active).
For the molecule `CC(=O)NC[C@@H]1CN(c2ccc(N3CCOCC3)c(F)c2)C(=O)O1`, the Potency entry is “inactive”.
The same measure, in the same setting: to `Clc1ccc(-c2c[n+](Cc3ccc(Cl)cc3Cl)c3n2CCCCC3)cc1` belongs 5.64 µM (active); to `CCCCOc1ccc(N2C(N)=NC(N)=NC23CCCCC3)cc1`, 22.2 µM (active); to `c1csc(CNc2ncnc3nc[nH]c23)c1`, “inactive”.
With `CCc1nc(SCC(=O)Nc2ccc(N(C)C)cc2)n[nH]1`, the Potency was 0.4 µM (active).
Same read-out and setting: with `Cc1ccc(S(=O)(=O)Nc2ccc(C(=O)Nc3ccncc3)cc2)cc1` the figure was 26.3 µM (active).
Still for that read-out and setting: with `CCCc1c(CC)c(=N)c2ccccc2n1C` the figure was 6.48 µM (active); with `N#Cc1cccc(NC(=O)Cn2c3[n+](c4ccc(C(F)(F)F)cc42)CCCCC3)c1`, 19.9 µM (active).
Still for that read-out and setting: to `Cc1ccc(-n2c(-c3ccc(Cl)cc3)c[n+]3c2CCC3)cc1` belongs 4.64 µM (active); to `CCC(=O)OC1C(N(C)C)CC(C)O[C@H]1O[C@H]1[C@H](C)[C@@H](O[C@H]2CC(OC)[C@@H](O)C(C)O2)[C@H](C)C(=O)O[C@@H](CC)[C@](C)(O)[C@@H](O)[C@H](C)C(=O)[C@@H](C)C[C@]1(C)O` (stereo partly drawn), “inactive”.
In the case of `CCCCN(CCCNC(=O)c1ccc(CS(=O)(=O)c2ccc(OC)cc2)o1)Cc1ccccc1`, the fraction of growth remaining was 0.163 (active).
Regarding `COc1ccc(NC(=S)N2CCC(Cc3ccccc3)CC2)cc1OC`, the Potency is 46.5 µM (active).
Same read-out and setting: with `CCOC(=O)c1ccc2c(c1)n(CC)c(/C=C/N(C)c1ccccc1)[n+]2CC` the figure was 1.52 µM (active); with `COc1ccc2cc3cc(C(=O)Nc4ccc5c(c4)OCO5)oc3nc2c1`, 48.3 µM (active); with `CCOc1ccc(S(=O)(=O)Nc2cc(S(=O)(=O)N(CC)CC)ccc2N2CCCC2)cc1`, 12.5 µM (active).
With `CC1=Nc2cc(C(=O)N3CCCC3)ccc2Sc2ccc(C)cc21`, the fraction of growth remaining was 0.151 (active).
On to `O=C(CNC(=O)C1CCCCC1)OC(C(=O)c1ccccc1)c1ccccc1` (stereo not drawn), for which the Potency entry is “inactive”.
Still for that read-out and setting: with `CCCc1cc(=O)oc2cc(OC(C)C(=O)NCc3ccccn3)c(Cl)cc12` (stereo not drawn) the figure was 16.9 µM (active); with `CCCCN(CCCNC(=O)C1CCN(C(=O)c2cc3sccc3n2C)CC1)Cc1ccccc1`, 9.82 µM (active).
On the same count and under the same terms, to `COc1cccc(CN2CCN(c3nc4nonc4nc3N3CCCCC3)CC2=O)c1` belongs 5.55 µM (active).
The same measure, in the same setting: with `O=C(NCc1cccnc1)c1ccc(NS(=O)(=O)c2ccccc2)cc1` the figure was 30.9 µM (active); with `COc1ccccc1N1CCN(CCC(=O)Nc2ccc(F)cc2)CC1`, 18.3 µM (active); with `CO[C@@H]1[C@@H](OC2OC(C)C(OC3CC(C)(O)C(OC(=O)CC(C)C)C(C)O3)C(N(C)C)C2O)[C@@H](CC=O)C[C@@H](C)C(=O)/C=C\C2O[C@H]2C[C@@H](C)OC(=O)C[C@H]1OC(C)=O` (stereo partly drawn), 2.95 µM (active).
With `COc1ccc2c(ccc[n+]2CC(=O)c2ccccc2)c1`, the Potency is 9.29 µM (active).
Still for that read-out and setting: with `CCOc1ccc(NC(=O)C[n+]2ccc(N(C)C)cc2)cc1` the figure was 25.8 µM (active).
On to `Cc1ccc(CN2CCC(n3nccc3NC(=O)c3ccccc3C)CC2)o1`, for which the fraction of growth remaining is 0.498 (active).
`Cc1c(F)c(N2CCNC(C)C2)cc2c1c(=O)c(C(=O)O)cn2C1CC1` (stereo not drawn): the Potency was 5.98 µM (active).
